Measurements as given in PubChem BioAssay (EPA / NIEHS).
Several values for one entry are separate records, joined by “and”; a condition that tells them apart may be missing. Equal entries are not always repeated. A structure can be active in one record and inactive in another. Activity calls are given as the source filed them. How the source made its calls: active means hit-call score of the fitted dose curve at least 0.9, where 1 is the maximum; inactive means score below 0.9.

Columns and labels:
[1] = APR_HepG2_NuclearSize_72hr: Apredica 72-hour HepG2 Assay for Nuclear Size (AID 2282925); details: high-content imaging, actives raise or lower the signal
In short: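 Compounds (0.39–200 uM, final DMSO 0.5%) were applied to HepG2 for 72 hr. Cells were then formaldehyde-fixed, permeabilized and labelled with Hoechst 33342. Nuclear diameter was quantified from six images per well.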

[2] = ATG_CRE_CIS: Attagene CIS-FACTORIAL HepG2 Assay for human cAMP Responsive Element (CRE) binding protein 3 (AID 2282926); details: HepG2 CRE cis-reporter, Attagene multiplexed mRNA; actives raise or lower the signal
In short: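 Liver-derived HepG2, transfected with a CRE-containing reporter panel, exposed 24 h; transcript levels sized and quantified by capillary electrophoresis of labelled amplicons; signal changes either way referenced to vehicle.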

[3] = molecular target: CCAAT/enhancer-binding protein beta (Homo sapiens) (UniProt P17676); experiment: ATG_C_EBP_CIS: Attagene CIS-FACTORIAL HepG2 Assay for human CCAAT/Enhancer Binding Protein (C/EBP) beta (AID 2282927); details: HepG2 Attagene cis-factorial transcription factor reporter; actives raise or lower the signal
Chain of CCAAT/enhancer-binding protein beta (Homo sapiens) (P17676 whole entry, looked up, the tested form may be a part): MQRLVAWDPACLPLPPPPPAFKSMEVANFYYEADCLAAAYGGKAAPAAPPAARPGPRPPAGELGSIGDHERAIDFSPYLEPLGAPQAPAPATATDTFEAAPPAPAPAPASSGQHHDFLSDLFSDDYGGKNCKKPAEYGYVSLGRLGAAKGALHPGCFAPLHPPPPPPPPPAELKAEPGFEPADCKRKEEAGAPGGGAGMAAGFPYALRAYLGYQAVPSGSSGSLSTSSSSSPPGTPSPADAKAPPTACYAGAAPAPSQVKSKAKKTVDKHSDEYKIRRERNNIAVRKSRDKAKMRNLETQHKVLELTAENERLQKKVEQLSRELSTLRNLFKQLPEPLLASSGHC
In short: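 Chemical-treated HepG2 cells (24 h) bearing cis-regulated reporter constructs were processed for total RNA, then reverse transcription, PCR amplification, fluorescent primer extension and fragment analysis; gain- and loss-of-signal were fitted against DMSO.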

[4] = ATG_CMV_CIS: Attagene CIS-FACTORIAL HepG2 Assay for human CMV (Internal Marker) (AID 2282928); details: HepG2 CMV promoter reporter, transcription factor profiling; actives raise or lower the signal;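 further: endpoint acts as a background internal control marker rather than a target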
In short: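 Reporter transcripts from transfected HepG2 cells are isolated after 24 h of chemical dosing, reverse-transcribed and amplified. Fragments labeled with 6-FAM are cut with HpaI and quantified by capillary electrophoresis; DMSO defines baseline.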

[5] = ATG_DR4_LXR_CIS: Attagene CIS-FACTORIAL HepG2 Assay for human Liver X Receptor (LXR), DR4 submotif (AID 2282929); details: HepG2 Attagene DR4 cis-reporter, mRNA transcription; actives raise or lower the signal
In short: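 Measures endogenous transcription factor activity via a DR4-driven reporter transcript in human HepG2 cells. Compounds incubated 24 h; mRNA quantified by RT-PCR and capillary electrophoresis, analysed as gain or loss of signal versus DMSO.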

[6] = molecular target: Aryl hydrocarbon receptor (Homo sapiens) (UniProt P35869); experiment: ATG_Ahr_CIS: Attagene CIS-FACTORIAL HepG2 Assay for human Aryl Hydrocarbon Receptor (Ahr) (AID 2282930); details: HepG2 AhR cis-factorial reporter transcription; actives raise or lower the signal
Chain of Aryl hydrocarbon receptor (Homo sapiens) (P35869 whole entry, looked up): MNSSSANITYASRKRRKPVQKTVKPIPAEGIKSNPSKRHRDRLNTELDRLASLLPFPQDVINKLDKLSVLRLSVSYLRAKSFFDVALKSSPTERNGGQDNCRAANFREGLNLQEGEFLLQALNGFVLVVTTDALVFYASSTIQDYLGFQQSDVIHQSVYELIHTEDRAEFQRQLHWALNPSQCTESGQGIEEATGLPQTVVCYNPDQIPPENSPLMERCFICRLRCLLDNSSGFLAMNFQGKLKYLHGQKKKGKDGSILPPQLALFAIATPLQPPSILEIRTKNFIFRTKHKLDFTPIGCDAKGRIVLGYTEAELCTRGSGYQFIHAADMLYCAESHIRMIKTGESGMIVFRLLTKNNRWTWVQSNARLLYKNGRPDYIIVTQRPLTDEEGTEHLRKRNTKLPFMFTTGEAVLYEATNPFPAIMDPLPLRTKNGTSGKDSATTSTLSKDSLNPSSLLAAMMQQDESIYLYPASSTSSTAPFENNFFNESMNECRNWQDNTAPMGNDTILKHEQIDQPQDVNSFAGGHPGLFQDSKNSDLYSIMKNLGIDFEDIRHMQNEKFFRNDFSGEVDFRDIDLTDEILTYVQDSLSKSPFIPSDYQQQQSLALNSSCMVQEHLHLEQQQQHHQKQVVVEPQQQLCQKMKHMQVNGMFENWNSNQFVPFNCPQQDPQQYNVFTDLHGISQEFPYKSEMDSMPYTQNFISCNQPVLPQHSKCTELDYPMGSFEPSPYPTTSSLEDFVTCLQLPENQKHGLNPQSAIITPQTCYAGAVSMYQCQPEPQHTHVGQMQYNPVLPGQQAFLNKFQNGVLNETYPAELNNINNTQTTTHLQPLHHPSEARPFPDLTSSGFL
In short: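 Following 24 h of chemical dosing, transfected HepG2 liver cells with cis-driven reporter units were lysed for RNA; reporter mRNA was quantified via RT-PCR and capillary electrophoresis, and responses fitted bidirectionally from DMSO.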

[7] = ATG_AP_1_CIS: Attagene CIS-FACTORIAL HepG2 Assay for human Activator Protein 1 (AP-1) (AID 2282931); details: HepG2 Attagene cis-factorial AP-1 reporter mRNA; actives raise or lower the signal
In short: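 Bidirectional concentration-response fitting against DMSO controls. Underlying signal: reporter mRNA from cis-promoter constructs in transiently transfected HepG2, measured after 24 h by RT-PCR and capillary electrophoresis.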

[8] = ATG_AP_2_CIS: Attagene CIS-FACTORIAL HepG2 Assay for human Activator Protein 2 (AP-2) (AID 2282932); details: HepG2 AP-2 cis-reporter, Attagene transcription factor profiling; actives raise or lower the signal
In short: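 Cells (HepG2) transfected with promoter-driven reporter constructs, treated 24 h. Total RNA reverse-transcribed, reporter cDNA PCR-amplified, FAM-labelled by primer extension, digested, resolved by capillary electrophoresis. Activity fitted both directions versus DMSO.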

[9] = molecular target: Retinoic acid receptor alpha (Homo sapiens) (UniProt P10276); experiment: ATG_DR5_RAR_CIS: Attagene CIS-FACTORIAL HepG2 Assay for human Retinoic Acid Receptor Alpha (RARE), DR5 submotif (AID 2282934); details: HepG2 Attagene cis-factorial RARE DR5 reporter, mRNA; actives raise or lower the signal;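 on AC50: reporter responds to endogenous RAR alpha beta and gamma in HepG2 not RARA alone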
Chain of Retinoic acid receptor alpha (Homo sapiens) (P10276 whole entry, looked up): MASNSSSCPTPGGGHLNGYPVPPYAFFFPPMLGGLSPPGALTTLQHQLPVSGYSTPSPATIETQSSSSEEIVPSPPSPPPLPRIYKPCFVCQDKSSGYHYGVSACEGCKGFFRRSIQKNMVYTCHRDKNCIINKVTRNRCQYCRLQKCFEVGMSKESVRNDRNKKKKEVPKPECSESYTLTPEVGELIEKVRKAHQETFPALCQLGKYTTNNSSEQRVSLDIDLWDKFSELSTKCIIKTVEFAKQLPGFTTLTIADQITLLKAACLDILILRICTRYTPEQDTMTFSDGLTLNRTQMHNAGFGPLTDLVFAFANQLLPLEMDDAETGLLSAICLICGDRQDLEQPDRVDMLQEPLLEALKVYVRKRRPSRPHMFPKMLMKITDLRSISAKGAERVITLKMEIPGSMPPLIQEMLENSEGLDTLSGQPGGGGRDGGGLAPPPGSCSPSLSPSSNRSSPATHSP
In short: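 Transfected HepG2 reporter cells are exposed to chemicals for 24 h. Then RNA is extracted and the DR5 element reporter transcript is measured by RT-PCR and capillary electrophoresis, with bidirectional curve fitting relative to DMSO.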

[10] = ATG_BRE_CIS: Attagene CIS-FACTORIAL HepG2 Assay for human Bone Morphogenetic Protein (BMP) Response Element (BRE) (AID 2282933); details: HepG2 BMP response element reporter, Attagene transcription factor profiling; actives raise or lower the signal
In short: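 Fluorescence-labelled reporter cDNA fragments, separated by capillary electrophoresis, gave the signal for this component of a 52-readout multiplex. HepG2 cells were transfected, exposed to chemicals for 24 h, and compared with DMSO using bidirectional fitting.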

Compound | outcome [1] | outcome [2] | outcome [3] | outcome [4] | outcome [5] | outcome [6] | AC50 [7] | outcome [7] | outcome [8] | outcome [9] | outcome [10] | AC50 [4] | AC50 [9] | AC50 [1] | AC50 [2] | AC50 [3] | AC50 [5] | AC50 [6] | AC50 [8] | AC50 [10]
COC(=O)c1ccccc1S(=O)(=O)NC(=O)Nc1nc(C)nc(OC)n1 | inactive | inactive | inactive | inactive | inactive | inactive | 63.1 µM (active) | inactive | inactive | inactive |  |  |  |  |  |  |  |  |  | 
CCOCN(C(=O)CCl)c1c(C)cccc1CC | inactive | inactive | inactive | inactive | inactive | inactive |  | inactive | inactive | inactive | inactive |  |  |  |  |  |  |  |  | 
CCCN(CCOc1c(Cl)cc(Cl)cc1Cl)C(=O)n1ccnc1 | inactive | inactive | inactive | inactive | inactive |  | 14 µM (active) | inactive | inactive | inactive |  | 11.1 µM (active) | 3.01 µM (active) |  |  |  |  |  |  | 
Oc1cc(Cl)ccc1Oc1ccc(Cl)cc1Cl | inactive | inactive | inactive | inactive | inactive | inactive | 8.94 µM (active) [middle of 5 runs] | inactive | inactive |  |  | 8.95 µM (active) [middle of 5 runs] |  | 36.8 µM (active) | 8.07 µM (active) [middle of 4 runs] | 20.5 µM (active) | 17.6 µM (active) [middle of 4 runs] | 5.97 µM (active) | 20.7 µM (active) | 
CCCN(CCC)c1c([N+](=O)[O-])cc(C(F)(F)F)cc1[N+](=O)[O-] | inactive | inactive |  |  |  | inactive |  | inactive | inactive |  | inactive | 82.3 µM (active) |  |  |  | 2.59 µM (active) | 24.1 µM (active) |  |  | 
Clc1ccccc1-c1nnc(-c2ccccc2Cl)nn1 | inactive | inactive | inactive | inactive | inactive | inactive |  | inactive | inactive | inactive | inactive |  |  |  |  |  |  |  |  | 
C#CCN1C(=O)COc2cc(F)c(N3C(=O)C4=C(CCCC4)C3=O)cc21 | inactive |  | inactive | inactive | inactive | inactive |  | inactive | inactive | inactive | inactive |  |  |  | 22.4 µM (active) |  |  |  |  | 
ClC1C(Cl)C(Cl)C(Cl)C(Cl)C1Cl (stereo not given) | inactive | inactive | inactive | inactive | inactive | inactive | 47.9 µM (active) | inactive | inactive | inactive |  | 65.5 µM (active) | 11 µM (active) and 5.74 µM (active) |  | 16 µM (active) | 61.8 µM (active) | 116 µM (active) and 21.7 µM (active) |  |  | 
CNC(=O)/C=C(\C)OP(=O)(OC)OC | inactive | inactive | inactive | inactive | inactive | inactive |  | inactive | inactive |  |  |  |  |  |  |  |  |  |  | 
O=C(O)C(F)(F)C(F)(F)C(F)(F)C(F)(F)C(F)(F)C(F)(F)C(F)(F)F | inactive | inactive | inactive | inactive | inactive | inactive | 150 µM (active) | inactive | inactive |  |  |  |  |  |  |  | 11.5 µM (active) |  |  | 
CCOC1Oc2ccc(OS(C)(=O)=O)cc2C1(C)C (stereo not given) | inactive |  |  | inactive | inactive | inactive |  | inactive | inactive |  |  |  | 12.5 µM (active) |  | 24 µM (active) | 14.5 µM (active) |  |  |  | 61.4 µM (active)
CCN(CC)C(=O)SCc1ccc(Cl)cc1 | inactive | inactive |  | inactive | inactive | inactive |  | inactive | inactive | inactive |  |  |  |  |  | 8.69 µM (active) |  |  |  | 50 µM (active)
O=C(NC(=O)c1c(F)cccc1F)Nc1ccc(OC(F)(F)C(F)OC(F)(F)F)c(Cl)c1 (stereo not given) | inactive | inactive | inactive | inactive | inactive | inactive |  | inactive | inactive |  |  |  |  |  |  |  |  |  |  | 14.2 µM (active)
CC[C@H](C)[C@H]1O[C@]2(C=C[C@@H]1C)C[C@@H]1C[C@@H](C/C=C(\C)[C@@H](O[C@H]3C[C@H](OC)[C@@H](O[C@H]4C[C@H](OC)[C@@H](O)[C@H](C)O4)[C@H](C)O3)[C@@H](C)/C=C/C=C3\CO[C@@H]4[C@H](O)C(C)=C[C@@H](C(=O)O1)[C@]34O)O2 (tested in a mixture with another compound) | inactive | inactive | inactive | inactive |  | inactive |  | inactive | inactive | inactive |  |  |  |  |  |  | 1.75 µM (active) |  |  | 
O=S(=O)(O)C(F)(F)C(F)(F)C(F)(F)C(F)(F)C(F)(F)C(F)(F)C(F)(F)C(F)(F)F | inactive | inactive | inactive | inactive | inactive | inactive | 26.9 µM (active) [middle of 8 runs] | inactive | inactive |  | inactive | 61.4 µM (active) and 191 µM (active) and 89.9 µM (active) |  | 110 µM (active) and 9.67 µM (active) | 142 µM (active) and 53.4 µM (active) |  |  | 180 µM (active) and 40.3 µM (active) | 140 µM (active) and 26.8 µM (active) | 
COP(=O)(OC)OC=C(Cl)Cl | inactive | inactive | inactive |  | inactive | inactive | 67.3 µM (active) |  |  |  |  | 18.4 µM (active) |  |  |  |  |  |  | 50 µM (active) | 
CC(C)(C)C(O)C(Oc1ccc(Cl)cc1)n1cncn1 (stereo not given) | inactive | inactive | inactive | inactive | inactive | inactive | 10.4 µM (active) | inactive | inactive | inactive | inactive |  | 4.35 µM (active) and 4.55 µM (active) and 7.16 µM (active) |  | 5.81 µM (active) | 7.06 µM (active) |  |  |  | 7.92 µM (active)
Oc1ccc(Cl)cc1Cc1ccccc1 | inactive | inactive | inactive | inactive | inactive | inactive | 12.7 µM (active) | inactive | inactive | inactive |  | 15.2 µM (active) |  | 110 µM (active) | 13.4 µM (active) | 8.76 µM (active) | 11.2 µM (active) and 14.2 µM (active) and 13.4 µM (active) |  | 17.6 µM (active) | 
CNC(=O)CSP(=S)(OC)OC | inactive | inactive | inactive | inactive | inactive | inactive |  | inactive | inactive |  | inactive |  |  |  |  |  |  |  |  | 
Cc1[nH]c(=O)n(C(C)(C)C)c(=O)c1Cl | inactive |  |  | inactive | inactive | inactive |  | inactive | inactive | inactive |  |  |  |  | 30.3 µM (active) | 31.3 µM (active) |  |  |  | 50.5 µM (active)
O=[N+]([O-])c1c(Cl)c(Cl)c(Cl)c(Cl)c1Cl | inactive |  | inactive | inactive | inactive | inactive |  | inactive | inactive |  | inactive |  | 13.2 µM (active) |  | 32.2 µM (active) |  |  |  |  | 
OCCOc1ccccc1 | inactive | inactive | inactive | inactive | inactive | inactive |  | inactive | inactive | inactive | inactive |  |  |  |  |  |  |  |  | 
N#Cc1c(Cl)c(Cl)c(Cl)c(C#N)c1Cl | inactive | inactive | inactive | inactive | inactive | inactive |  | inactive | inactive |  | inactive |  | 0.167 µM (active) |  |  |  |  |  |  | 
CC1(c2ccc(Oc3ccccc3)cc2)OC(=O)N(Nc2ccccc2)C1=O (stereo not given) | inactive |  | inactive | inactive | inactive | inactive |  | inactive | inactive | inactive |  |  |  |  | 1.3 µM (active) |  |  |  |  | 1.14 µM (active)
